The values below come from PubChem BioAssay (NCATS).

Results filed as inconclusive are left out. Calls of active or inactive are those of the source. Unless noted, the rule behind the calls is not given here.

Experiment [1] is described as follows: qHTS profiling of the MIPE4 collection as inhibitors of Plasmodium falciparum (3D7) proliferation (AID 743344).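 Note: scaled between DMSO vehicle wells and 0.29 µM artemisinin as full inhibition.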 The settings on record: P. falciparum 3D7 in erythrocytes, SYBR Green DNA fluorescence, 72 h; at 28.5 µM unless noted. In outline: (§1)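 Parasite DNA was quantified by SYBR Green I fluorescence (ex 485, em 535 nm) after overnight lysis in saponin/Triton buffer at room temperature. Cultures at 0.3% parasitemia and 2.5% hematocrit were first exposed to compound for 72 h at 37 C; signals were normalised to artemisinin (0.29 uM) and vehicle wells.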

The nature of experiment [2]: qHTS profiling of the MIPE4 collection as inhibitors of Plasmodium falciparum (DD2) proliferation (AID 743345). The settings on record: P. falciparum Dd2 in erythrocytes, SYBR Green DNA, 72 h; at 28.5 µM unless noted. In short, it runs like this:
as §1
For orientation: qHTS replaces the single test concentration by a dilution series.

Experiment [3] can be described thus: qHTS profiling of the MIPE4 collection as inhibitors of Plasmodium falciparum (DD2) proliferation (Rep 2) (AID 743346). The settings on record: P. falciparum Dd2 in erythrocytes, SYBR Green DNA, 72 h; at 28.5 µM unless noted. In outline: as §1
Experiment [4] is described as follows: qHTS profiling of the MIPE4 collection as inhibitors of Plasmodium falciparum (HB3) proliferation (AID 743347).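 Note: plate controls were DMSO vehicle wells for no effect and artemisinin wells for full effect.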 The settings on record: P. falciparum HB3 in erythrocytes, SYBR Green DNA, 72 h; at 28.5 µM unless noted. In short, it runs like this:
as §1

Experiment [5] in a line: High-throughput drug toxicity screening in the BPDCN cell line Gen2.2 (AID 1224824).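 Note: cells exposed to compounds for 48 h before reading.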 To be noted: Gen2.2 BPDCN cells; at 45.8 µM (top of the series) unless noted. In short, it runs like this:
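Seed 500 exponentially growing Gen2.2 cells/well; add compounds by pin tool; incubate 48 h, 37 °C, 5% CO2; add CellTiter-Glo, 15 min RT; read luminescence. % activity vs DMSO (100%) and bortezomib (0%).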

Experiment [6] in a line: High-throughput drug toxicity screening in the BPDCN cell line Cal-1 (AID 1224825). To be noted: Cal-1 BPDCN cell viability, qHTS; at 45.8 µM (top of the series) unless noted. In outline:
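CellTiter-Glo luminescence after 48 h compound exposure; percent activity scaled with DMSO as 100% and bortezomib (9.2 uM final) as 0%. Cal-1 cells seeded at 500/well in RPMI, 10% FBS, no phenol red.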

Experiment [7] in a line: qHTS assay for measurement of the activity of small molecule inhibitors on Zika virus induced Caspase-3 activity in human iPSC derived neural progenitor cells (hNPCs) (AID 1224857; active = well fitted inhibition curve with a large enough effect; note: nearly all actives have a fitted effect of over 65% in size; note: potency is the fitted concentration of half-maximal effect). In short, it runs like this: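 hNPCs seeded 350 cells/well, cultured 16–20 h; compounds added 1 h before ZIKV (2 FFU/cell), 37 C 6 h. Caspase-Glo 3/7 luminescence after 30 min RT; % inhibition from induction scaled to uninfected (0%) and infected (100%) wells.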

Experiment [8] in a line: qHTS assay for measurement of the activity of small molecule inhibitors on Zika virus induced Caspase-3 activity in human astrocytoma cells (AID 1224859; active = well fitted inhibition curve with a large enough effect;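 note: plate controls were ZIKV-infected untreated cells for no effect and uninfected cells for full effect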). In short, it runs like this: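 Luminescence read-out (Caspase-Glo 3/7, 30 min RT) of caspase activity in SNB-19 cells infected 6 h with ZIKV, 2 FFU/cell, after 1 h compound pretreatment; % inhibition from induction normalised to uninfected (0%) and infected (100%) wells.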

Experiment [9] in a line: qHTS Screen of the MIPE 4.0 Collection Against Ewings Sarcoma (RDES) (AID 1259252; active = well fitted inhibition curve with a large enough effect; note: nearly all actives have a fitted effect of over 35% in size; note: potency is the fitted concentration of half-maximal effect). In outline:
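Viability screen: 48 h incubation at 37C, 95% humidity, 5% CO2 with serially titrated compound, followed by CellTiter-Glo readout.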

Take `CN1CCN(c2cccc(Nc3nc4c(-c5ccc(S(C)(=O)=O)cc5)cccn4n3)c2)CC1`: the parasite growth, % of DMSO control in experiment [1] stood at 11.4%. In experiment [2], this molecule yielded a parasite growth remaining, % of DMSO control (lower = more inhibition) of 11.3%. Besides, in experiment [3], the parasite growth, % of control (lower = inhibition) came out at 11.4%. The same molecule yielded a growth, % of control in [4] of 10.2%. Further, the cell viability, % of control (lower = more cytotoxic) in experiment [5] worked out at 83%. Besides, the viability (% of control) in experiment [6] was 50.9%. Moreover, the Potency result in [7] and in experiment [8] was “inactive” throughout. In addition, in experiment [9], the Potency was 3.72 µM (active).

On to `CC1(COc2ccc3c(c2)ncn3-c2ccc3cccc(N4CCC(N)CC4)c3n2)COC1`, for which, in [1], the parasite growth, % of DMSO control is 5.45%. Moreover, the parasite growth remaining, % of DMSO control (lower = more inhibition) in experiment [2] came out at 6.71%. For the same molecule, the parasite growth, % of control (lower = inhibition) in experiment [3] worked out at 14.5%. In [4], this molecule had a growth, % of control of 4.9%. Further, in experiment [5], the cell viability, % of control (lower = more cytotoxic) was 5.87%. In [6], the viability (% of control) stood at 3.06%. The Potency result in [7], in [8] and in experiment [9] was “inactive” throughout.

In experiment [1], `CN(C)CCN(Cc1ccc(Cl)cc1)c1ccccn1` yielded a parasite growth, % of DMSO control of 38.2%. Further, in experiment [2], the parasite growth remaining, % of DMSO control (lower = more inhibition) was found to be 50.5%. Further, the parasite growth, % of control (lower = inhibition) in [3] was determined as 28.6%. In [4], this molecule had a growth, % of control of 53%. In addition, the cell viability, % of control (lower = more cytotoxic) in experiment [5] stood at 86.6%. Besides, the viability (% of control) in experiment [6] amounted to 37.6%. For the same molecule, the Potency entry in experiment [7] and in experiment [8] was “inactive” in each case. In addition, in experiment [9], the Potency is 23.5 µM (active).

In experiment [1], `O[C@@H](COc1cccc2ncccc12)CN1CCN(C2c3ccccc3[C@@H]3[C@H](c4ccccc42)C3(F)F)CC1` (stereo not given in full) showed a parasite growth, % of DMSO control of 47.1%. The molecule also returned a parasite growth remaining, % of DMSO control (lower = more inhibition) in experiment [2] of 65.6%. The same molecule came in with a parasite growth, % of control (lower = inhibition) in [3] of 54.1%. The growth, % of control in experiment [4] is 63.5%. Moreover, the cell viability, % of control (lower = more cytotoxic) in [5] was determined as 4.83%. The viability (% of control) in [6] is 6.33%. For the same molecule, the Potency in [7] was 26.4 µM (active); in experiment [9], 20.9 µM (active). The Potency entry in [8] is “inactive”.

`O=S(=O)(NCCNCC=Cc1ccc(Br)cc1)c1cccc2cnccc12` showed a parasite growth, % of DMSO control in experiment [1] of 35.6%. In experiment [2], this molecule had a parasite growth remaining, % of DMSO control (lower = more inhibition) of 19.2%. The parasite growth, % of control (lower = inhibition) in experiment [3] is 35.5%. The same molecule had a growth, % of control in experiment [4] of 33.3%. The cell viability, % of control (lower = more cytotoxic) in [5] came to 247%. Also, in experiment [6], the viability (% of control) was determined as 57.7%. For the same molecule, the Potency entry in experiment [7] and in experiment [8] was “inactive” in each case. For the same molecule, the Potency in experiment [9] is 2.64 µM (active).

The molecule `CSc1cccc(Nc2ncc3cc(-c4c(Cl)cccc4Cl)c(=O)n(C)c3n2)c1` had a parasite growth, % of DMSO control in experiment [1] of 5.72%. Further, the parasite growth remaining, % of DMSO control (lower = more inhibition) in experiment [2] was determined as 13.9%. The molecule also displayed a parasite growth, % of control (lower = inhibition) in [3] of 9.88%. For the same molecule, the growth, % of control in experiment [4] came to 9.92%. Moreover, in [5], the cell viability, % of control (lower = more cytotoxic) came to 288%. The viability (% of control) in experiment [6] amounted to 34.2%. The Potency entry in experiment [7] and in experiment [8] was “inactive” throughout. The Potency in [9] is 0.0935 µM (active).

In the case of `COc1cc(N2CCN(C)CC2)ccc1Nc1nc(N)c(C(=O)c2c(Cl)cccc2Cl)s1`, the parasite growth, % of DMSO control in experiment [1] stood at 20.2%. Further, the parasite growth remaining, % of DMSO control (lower = more inhibition) in experiment [2] was found to be 8.77%. In addition, in experiment [3], the parasite growth, % of control (lower = inhibition) is 14.6%. For the same molecule, in experiment [4], the growth, % of control worked out at 21.1%. In addition, the cell viability, % of control (lower = more cytotoxic) in experiment [5] worked out at 72.5%. In experiment [6], the viability (% of control) was found to be 49.7%. The Potency entry in experiment [7] and in experiment [8] was “inactive” in each case. For the same molecule, the Potency in experiment [9] is 13.2 µM (active).

Turning to `O=C(O)C1=CC(O)C(O)[C@H](O)C1` (stereo not given in full), the parasite growth, % of DMSO control in [1] amounted to 92.4%. In addition, the parasite growth remaining, % of DMSO control (lower = more inhibition) in experiment [2] is 55.1%. The molecule also came in with a parasite growth, % of control (lower = inhibition) in [3] of 86.5%. Further, in experiment [4], the growth, % of control is 51.8%. The cell viability, % of control (lower = more cytotoxic) in [5] was found to be 146%. The viability (% of control) in [6] came to 105%. Further, the Potency entry in experiment [7], in experiment [8] and in [9] was “inactive” in each case.

`C[C@@]1(c2cc(-c3cncnc3)c(F)cc2F)CCSC(N)=N1` returned a parasite growth, % of DMSO control in experiment [1] of 28.5%. Also, in experiment [2], the parasite growth remaining, % of DMSO control (lower = more inhibition) came to 44.7%. The molecule also yielded a parasite growth, % of control (lower = inhibition) in experiment [3] of 28.2%. Further, the growth, % of control in experiment [4] amounted to 14%. In experiment [5], the cell viability, % of control (lower = more cytotoxic) came out at 9.95%. Moreover, the viability (% of control) in [6] stood at 13.1%. Further, the Potency entry in experiment [7], in [8] and in [9] was “inactive” throughout.

The molecule `CN(CC=CC#CC(C)(C)C)Cc1cccc2ccccc12` had a parasite growth, % of DMSO control in [1] of 15%. Moreover, the parasite growth remaining, % of DMSO control (lower = more inhibition) in experiment [2] stood at 79.2%. This molecule had a parasite growth, % of control (lower = inhibition) in [3] of 14.9%. This molecule yielded a growth, % of control in experiment [4] of 14.6%. Further, the cell viability, % of control (lower = more cytotoxic) in experiment [5] came to 194%. Also, the viability (% of control) in [6] came to 115%. Moreover, the Potency result in experiment [7], in experiment [8] and in experiment [9] was “inactive” throughout.
